Source: PubChem BioAssay
Values joined by “and” are separate entries in the source; they are usually repeats but may differ in a detail not shown here. Equal entries are not always repeated. Some compounds were tested as several samples or in several runs, with calls that do not always agree. Active and inactive are the calls of the source. Unless noted, the rule behind the calls is not given here.

What was measured:
[1] = liver-stage malaria parasite growth inhibition, primary screen, cell-based, HepG2, luciferase luminescence, HepG2 viability (AID 624349; in the data active = parasite load remaining mostly below about 12%, no sharp cut-off; inactive = mostly above about 10%;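 note: 100% = mean of DMSO negative control wells on the same plate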); conditions: P. berghei liver stage in HepG2, luciferase luminescence, concentration not given here; parasite load remaining: stronger effect = lower value; viability: measured here: HepG2 viability without parasites
[2] = viability rescue of complex I mutant cybrids, primary screen, cell-based, galactose medium, ATP luminescence (AID 1645843;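 active = z-score of at least 1.8 in each of two replicates, scored against plate mean and spread of sample wells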;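 note: positive z means more ATP and so rescue of galactose-driven cybrid death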); conditions: complex I mutant cybrid cells, 72 h, stronger effect = higher value
[3] = hESC survival regulators, cell-based (AID 493140); conditions: human embryonic stem cell survival screen; stronger effect = higher value;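 note: cells exposed to compounds for four days before counting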
[4] = kinase inhibitors against Plasmodium liver-stage infection, cell-based, known kinase inhibitor set, luminescence, hepatoma host viability (AID 624392); conditions: Plasmodium liver stage in hepatoma cells, luciferase luminescence, concentration not given here; liver cell % of control: measured here: host liver cell viability; parasite % of control: stronger effect = lower value;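 note: infected cells incubated roughly two days before readout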
[5] = test system: Hepatitis C virus NS3 helicase; test: HCV NS3 helicase inhibitors, primary screen, biochemical, fluorescence polarization, LOPAC1280 library (AID 687035; in the data active = inhibition above about 37%); conditions: Purified HCV NS3 helicase, Cy5-dT15 ssDNA binding fluorescence polarization; stronger effect = higher value; concentration not given here
[6] = Cy5 fluorescence quenching or enhancement artefacts, artefact control for HCV NS3 helicase inhibitor project, biochemical, LOPAC1280 (AID 687037); conditions: Cy5-DNA-NS3h complex fluorescence interference counterscreen
[7] = phospholipid biosynthesis inhibitors in animal cells, primary screen, cell-based, LOPAC library, screen 4 (AID 1347384); conditions: phospholipid biosynthesis inhibition screen, at 10 µM
[8] = inhibitors of Cryptococcus chitosan production, flow cytometry, Cibacron Brilliant Red staining (AID 1347148); conditions: Cryptococcus neoformans chitosan, stronger effect = lower value; at 10 µM unless noted;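 note: compound exposure lasted three days at 37 degrees C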
[9] = modulators of glucocorticoid suppression of NF-kB, cell-based, luciferase, IL-1B stimulus, dexamethasone (AID 624486); conditions: NF-kB luciferase reporter, IL-1B + dexamethasone, luminescence; percent of negative control (+Dex): actives lie on both sides, concentration not given here; z-score: measured here: IL-1B alone, no Dex;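 for percent of negative control (+Dex): 100% = mean signal of vehicle control wells on the plate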
[10] = kinase inhibitors altering Pseudomonas killing of worms, whole organism (AID 651566);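 note: tested at 14 µM; sign flipped so higher z means a lower ratio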; conditions: C. elegans killed by P. aeruginosa, survival ratio
[11] = activators of macrophage pro-inflammatory response, cell-based, murine, luminescence (AID 652131); conditions: murine macrophage pro-inflammatory reporter, stronger effect = higher value
[12] = target: NAD(+) hydrolase SARM1 (Homo sapiens) (UniProt Q6SZW1); test: SARM1 TIR NADase inhibitors, cell lysate, NAD-Glo luminescence (AID 1508614;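 active = compound whose remaining NAD level is above about 45 nM, limit read from the data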;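 note: higher remaining NAD means stronger inhibition of SARM1 NADase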); conditions: SAM-TIR HEK293T lysate NADase, at 1 µM, stronger effect = higher value
Chain of NAD(+) hydrolase SARM1 (Homo sapiens) (Q6SZW1 whole entry, looked up): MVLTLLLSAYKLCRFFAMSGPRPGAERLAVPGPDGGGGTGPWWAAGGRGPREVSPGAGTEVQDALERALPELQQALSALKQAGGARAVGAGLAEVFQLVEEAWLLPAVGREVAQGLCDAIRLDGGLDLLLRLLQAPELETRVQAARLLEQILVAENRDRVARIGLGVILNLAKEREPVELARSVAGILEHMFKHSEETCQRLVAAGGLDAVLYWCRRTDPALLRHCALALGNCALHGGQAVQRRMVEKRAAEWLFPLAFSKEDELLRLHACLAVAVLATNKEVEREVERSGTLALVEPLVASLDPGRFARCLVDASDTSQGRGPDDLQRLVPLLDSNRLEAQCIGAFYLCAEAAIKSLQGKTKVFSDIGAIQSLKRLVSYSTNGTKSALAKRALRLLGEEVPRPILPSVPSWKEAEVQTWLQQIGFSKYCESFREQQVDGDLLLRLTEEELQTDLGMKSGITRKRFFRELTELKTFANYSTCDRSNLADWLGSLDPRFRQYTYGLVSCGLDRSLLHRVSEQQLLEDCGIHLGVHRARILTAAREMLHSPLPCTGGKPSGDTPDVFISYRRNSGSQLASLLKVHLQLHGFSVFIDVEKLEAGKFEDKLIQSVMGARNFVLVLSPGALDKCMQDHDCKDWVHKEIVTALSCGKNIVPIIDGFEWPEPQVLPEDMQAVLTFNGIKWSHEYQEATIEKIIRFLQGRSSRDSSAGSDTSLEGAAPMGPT

[13] = circadian clock period modulators, cell-based, LOPAC library, luminescence reporter (AID 2774); conditions: circadian reporter cells, at 7 µM, actives lie on both sides;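 note: values are relative to mean of DMSO wells on each plate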
[14] = LFS_MB_1R medulloblastoma cell growth inhibition, synergistic combos for chromothripsis tumors, cisplatin or BGB combos (AID 1671452; in the data active = inhibition above about 80%;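 note: cells exposed for 96 hours before readout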); conditions: LFS_MB_1R medulloblastoma cells, stronger effect = higher value
[15] = CRL2098 osteosarcoma cell growth inhibition, synergistic combos for chromothripsis tumors, BGB or cisplatin IC20 combos (AID 1671454; in the data active = inhibition above about 80%;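 note: cells exposed for 96 h before readout; 0% = vehicle DMSO and 100% = killing by high DMSO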); conditions: CRL2098 osteosarcoma cells, drug combinations, stronger effect = higher value
[16] = HD-MB03 medulloblastoma cell growth inhibition, synergistic combos for chromothripsis tumors, BGB or cisplatin IC20 combos (AID 1671455; in the data active = inhibition above about 83%;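 note: 0% = vehicle DMSO and 100% = high DMSO as cytotoxic control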); conditions: HD-MB03 medulloblastoma cells, stronger effect = higher value
[17] = UWB1.289 ovarian carcinoma cell growth inhibition, synergistic combos for chromothripsis tumors, BGB or cisplatin combos (AID 1671456; in the data active = inhibition above about 80%;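 note: cells exposed to compound for four days; 0% = vehicle DMSO and 100% = killing by high DMSO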); conditions: UWB1.289 ovarian carcinoma cells, stronger effect = higher value
[18] = LFS_MB_2R medulloblastoma cell growth inhibition, synergistic combos for chromothripsis tumors, cisplatin combos (AID 1671457; in the data active = inhibition above about 80%;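 note: cells exposed to compound for four days before readout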); conditions: LFS_MB_2R medulloblastoma cells, stronger effect = higher value
[19] = UWB1.289_BRCA1 ovarian cancer growth, cell-based, BGB or cisplatin combinations (AID 1671459; in the data active = inhibition above about 80%); conditions: UWB1.289 BRCA1 ovarian carcinoma, drug combinations, stronger effect = higher value
[20] = human astrocyte viability loss, single and combined drugs, cytotoxicity control for chromothriptic childhood tumor combination screen, cell-based, BGB or cisplatin IC20 combos (AID 1671460; in the data active = inhibition above about 80%;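 note: cells exposed to compounds for 96 hours before viability readout; 0% = vehicle and 100% = killing control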); conditions: Human astrocytes, drug combinations, stronger effect = higher value
[21] = measured here: combination with cisplatin, at 0.5 µM
[22] = measured here: combination with cisplatin, at 5 µM

COc1ccc2c(c1)c(C1=C(c3c[nH]c4ccccc34)C(=O)NC1=O)cn2CCCN(C)C
parasite load remaining [1]: 27.6% (inactive)
viability [1]: 93.9%

C=CC[N+]1([C@H]2C[C@H]3[C@@H]4CC[C@H]5C[C@H](O)[C@@H](N6CCOCC6)C[C@]5(C)[C@H]4CC[C@]3(C)[C@H]2OC(C)=O)CCCC1
parasite load remaining [1]: 25.4% (inactive)
viability [1]: 138%
z-score [2]: 0.25 (inactive)

CS(=O)(=O)c1ccc(C(=O)Nc2ccc(Cl)c(-c3ccccn3)c2)c(Cl)c1
z-score [2]: 0.355 (inactive)

CN(C(Cc1ccc(OS(=O)(=O)c2cccc3cnccc23)cc1)C(=O)N1CCN(c2ccccc2)CC1)S(=O)(=O)c1cccc2cnccc12 (stereo not drawn)
survival [3]: 94.6 (inactive)

CCN(CCO)CCCOc1ccc2c(Nc3cc(CC(=O)Nc4cccc(F)c4)[nH]n3)ncnc2c1
parasite % of control [4]: 144% (inactive) and 137% (inactive) and 97.1% (inactive)

O=C(Nc1cc(Cl)cc2c1[nH]c1cnccc12)c1cccnc1
parasite load remaining [1]: 33.8% (inactive)
viability [1]: 87.1%

O=C1NC(=O)/C(=C/c2cccc(C(F)(F)F)c2)S1
parasite load remaining [1]: 38.3% (inactive)
viability [1]: 85%

CN1CC(=O)NC1=NC(=O)Nc1cccc(Cl)c1
inhibition [5]: -2% (inactive)
fluorescence ratio (interference) [6]: 1 (inactive)
outcome [7]: inactive

CN(C)c1ccccc1CN1CCCN(Cc2ccccc2N(C)C)C1c1ccncc1
outcome [7]: inactive

Nc1nc(Nc2ccc(S(N)(=O)=O)cc2)nn1C(=O)c1c(F)cccc1F
parasite load remaining [1]: 42.7% (inactive)
viability [1]: 170%
liver cell % of control [4]: 60.7% and 62.5% and 90.9%
parasite % of control [4]: 8.09% (inactive) and 28.9% (inactive) and 97.5% (inactive)

Clc1ccc(COC(Cn2ccnc2)c2ccc(Cl)cc2Cl)c(Cl)c1 (stereo not drawn)
survival [3]: 33.8 (inactive)

COc1cc2nccc(Oc3ccc(NC(=O)Nc4cc(C)on4)c(Cl)c3)c2cc1OC
parasite load remaining [1]: 25.6% (inactive)
viability [1]: 70.1%

COc1ccc2c(c1)CC[C@@H]1[C@@H]2CC[C@]2(C)[C@@H](NCCCCCCN3C(=O)C=CC3=O)CC[C@@H]12
fold fluorescence [8]: 12.8 [at 107.6 µM] (inactive)

N#Cc1c(NC(=O)c2cccc3ccccc23)sc2c1CCCC2
parasite load remaining [1]: 47.8% (inactive)
viability [1]: 98%
liver cell % of control [4]: 69%
parasite % of control [4]: 217% (inactive)
percent of negative control (+Dex) [9]: 130% (inactive)
z-score [9]: 1.48
z-score [10]: -1.07 (inactive)
z-score [11]: -1.04 (inactive)

Cc1ccc(F)c(NC(=O)Nc2ccc(-c3cccc4[nH]nc(N)c34)cc2)c1
liver cell % of control [4]: 57% and 72.1% and 102%
parasite % of control [4]: 112% (inactive) and 141% (inactive) and 35.1% (inactive)

C[C@H]1[C@H](O)O[C@@H]2O[C@@]3(C)CC[C@H]4[C@H](C)CC[C@@H]1[C@@]24OO3
remaining NAD [12]: 10 nM (inactive)

CC1(C)CCC2=C(O1)c1ccccc1C(=O)C2=O
period change [13]: -0.24 h (inactive)
inhibition [5]: -5% (inactive)
fluorescence ratio (interference) [6]: 1 (inactive)
fold fluorescence [8]: 9.76 [at 206.4 µM] (inactive)
outcome [7]: inactive
z-score [2]: -1.29 (inactive)
inhibition ([14]; at 0.5 µM): -13.2% (inactive) and 14.9% (inactive)
inhibition ([14]; measured here: combination with BGB IC40, at 0.05 µM): -55.4% and -11.7%
inhibition [14, 21]: -25.3% and 44%
inhibition [14, 22]: 96.9% and 102%
inhibition ([15]; at 0.5 µM): -39.7% (inactive) and -32.9% (inactive)
inhibition ([15]; measured here: combination with BGB at IC20, at 0.5 µM): -38.5% and -7.72%
inhibition ([15]; measured here: combination with cisplatin at IC20, at 0.5 µM): -39.4% and -35%
inhibition ([16]; at 0.5 µM): -12.2% (inactive) and -9.16% (inactive)
inhibition ([16]; measured here: combo with BGB at IC20, at 0.5 µM): 5.55% and -5.28%
inhibition ([16]; measured here: combo with cisplatin at IC20, at 0.5 µM): -34.7% and -19.2%
inhibition ([17]; at 0.5 µM): 12.3% (inactive) and 6.12% (inactive)
inhibition ([17]; measured here: inhibition with BGB combination, at 0.05 µM): -2.17% and 7.32%
inhibition ([17]; measured here: inhibition with cisplatin combination, at 0.05 µM): -10.2% and -8.62%
inhibition ([18]; at 0.5 µM): -21.3% (inactive) and -12.9% (inactive)
inhibition [18, 21]: -28.3% and -6.61%
inhibition [18, 22]: 89.1% and 88.9%
inhibition ([19]; BGB combination, concentration series, at 5 µM): 128% and 124%
inhibition ([19]; at 0.5 µM): 0.6% (inactive) and 6.57% (inactive)
inhibition ([19]; cisplatin combination, concentration series, at 5 µM): 129% and 128%
inhibition ([20]; at 0.5 µM): 16.9% (inactive) and 14.6% (inactive)
inhibition ([20]; measured here: combo with BGB IC20, at 0.5 µM): 23.9% and 15.8%
inhibition ([20]; measured here: combo with cisplatin IC20, at 0.5 µM): 20.7% and 18.1%

COC(=O)c1ccc2c(C(=Nc3ccc(N(C)C(=O)CN4CCN(C)CC4)cc3)c3ccccc3)c(O)[nH]c2c1
liver cell % of control [4]: 156% and 81.4% and 93.4%
parasite % of control [4]: 197% (inactive) and 560% (inactive) and 349% (inactive)

N#CCNC(=O)c1ccc(-c2ccnc(Nc3ccc(N4CCOCC4)cc3)n2)cc1
liver cell % of control [4]: 71.7% and 64% and 76%
parasite % of control [4]: 0.479% (inactive) and 0.449% (inactive) and 0.525% (active)

CC(C)=CCC/C(C)=C/CC/C(C)=C/CSc1ccccc1C(=O)O
period change [13]: -0.01 h (inactive)

CC(=O)Oc1cc2c(s1)CCN(C(C(=O)C1CC1)c1ccccc1F)C2 (stereo not drawn)
remaining NAD [12]: 10 nM (inactive)
z-score [2]: -1.04 (inactive)

Nc1ccn([C@@H]2O[C@H](CO)[C@@H](O)C2(F)F)c(=O)n1
parasite load remaining [1]: 8.34% (inactive)
viability [1]: 190%
z-score [2]: -1.98 (inactive)
